Assay outcomes (PubChem BioAssay)
AmpC detergent: blocks E. coli AmpC beta-lactamase in detergent assay; P00811; AmpC hydrolysis of nitrocefin, absorbance 480 nm, 0.01% Triton; Potency, µM (highest dose often 114 µM), for inactives: at the top dose activity change, negative = inhibition, hits mostly inhibitors; 0.041% of 370,000 active;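 note: 0% = no-compound wells and -100% = no-enzyme wells; nearly all actives have a fitted effect of over 25% in size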
Target sequence (P00811 whole entry, looked up): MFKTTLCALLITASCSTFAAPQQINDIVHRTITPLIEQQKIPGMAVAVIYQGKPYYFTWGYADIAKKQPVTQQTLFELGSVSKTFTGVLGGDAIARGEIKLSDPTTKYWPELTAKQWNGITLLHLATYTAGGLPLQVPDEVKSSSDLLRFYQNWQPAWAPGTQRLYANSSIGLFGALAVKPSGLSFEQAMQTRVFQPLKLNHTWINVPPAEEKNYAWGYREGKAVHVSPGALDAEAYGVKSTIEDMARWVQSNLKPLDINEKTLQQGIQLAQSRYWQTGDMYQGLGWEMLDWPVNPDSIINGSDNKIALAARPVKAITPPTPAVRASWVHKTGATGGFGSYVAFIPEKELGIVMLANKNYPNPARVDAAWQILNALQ
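20 mM phosphate pH 7.0 + 0.01% (detergent screen) or 0.0001% Triton X-100; 5.3 nM AmpC reagent; cpd preinc 15 min RT; nitrocefin (800 uM stock) to start; A480 q20 s × 4 min; Activity was normalised to no-enzyme and no-compound control wells.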
AmpC inh no detg: blocks E. coli AmpC beta-lactamase in detergent-free assay; Potency, µM (top dose mostly 57.1 µM), for inactives: at the highest dose activity change, negative = inhibition, usual class: inhibitors; AmpC nitrocefin hydrolysis, absorbance 480 nm, 0.0001% Triton; 0.52% of 330,000 active;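 note: plate controls were no compound for no effect and no enzyme for full effect; nearly all actives have a fitted effect of over 20% in size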
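AmpC (5.3 nM in the dispensed reagent) in 20 mM phosphate pH 7.0 with 0.01% (detergent screen) or 0.0001% Triton X-100 was preincubated with compounds for 15 min at room temperature. Nitrocefin was then added from an 800 uM solution, and hydrolysis was followed at 480 nm.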
Sm TGR inh: S. mansoni TGR enzyme inhibition. 3% of 360,000 active. AID 485364. purified TGR, DTNB reduction, TNB absorbance 405 nm. Q962Y6. Potency, µM (series often up to 114 µM), for inactives: at the highest dose activity change, negative = inhibition, hits mostly inhibitors; note: nearly all actives have a fitted effect of over 60% in size
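First, TGR (20 nM dispensed) and NADPH were mixed with compound. Second, a 15 min room-temperature incubation followed. Third, further NADPH and then DTNB were added to start the reaction. Finally, TNB absorbance was monitored kinetically.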
Active calls of the source: *; [ ] = dose if it differs, or a comment. The list is not random: actives were taken first. Their share in the collection is about 3.3%. Calls come from the whole dose curve; as a rule, active = well fitted curve in the direction sought with a large enough effect; inconclusive = small, poorly fitted or top-dose-only effect, or another doubt; inactive = no such curve, though single readings can be large; an effect the other way counts as inactive or inconclusive. Unless noted, % is set by controls: 0 for no effect and ±100 for the full control effect; potency is the fitted concentration of half-maximal effect.

Results for CC1=CCC2C(=O)N(c3ccc4ccccc4n3)C(=O)C2C1 (stereo unspecified) ?
AmpC detergent: -0.3%; AmpC inh no detg: 0.141µM*; Sm TGR inh: -0.6%

How did COc1ccc(NC(=O)CSc2ncc(-c3ccc(F)cc3)n2Cc2ccco2)cc1 do in these assays?
AmpC detergent: inconclusive; AmpC inh no detg: -15.2%; Sm TGR inh: 3.3%

Results for O=C(CSc1nc2cc(Cl)ccc2s1)c1ccco1 ?
AmpC detergent: inconclusive; AmpC inh no detg: -36.7%; Sm TGR inh: 0.0%

What do the screens show for `O=C(c1cc[n+]([O-])cc1)N1CCCC(N2CCN(c3cccc(C(F)(F)F)c3)CC2)C1` (stereo unspecified)?
AmpC detergent: 0.8%; AmpC inh no detg: 107.8%; Sm TGR inh: -10.2%

Results for COc1cc(C=C2C(=O)c3ccccc3C2=O)ccc1O ?
AmpC detergent: 5.4%; AmpC inh no detg: -37.9%; Sm TGR inh: -5.2%

What do the screens show for `Cc1c(C(=O)OCC(=O)Nc2cccc(S(N)(=O)=O)c2)oc2c1ccc1ccccc12`?
AmpC detergent: -2.5%; AmpC inh no detg: 11.2µM*; Sm TGR inh: -0.1%

What do the screens show for `Cc1ccc(S(=O)(=O)c2nc(-c3ccccc3)oc2N2CCCC2)cc1`?
AmpC detergent: -11.8%; AmpC inh no detg: -21.5%; Sm TGR inh: 2µM*

Results for O=C1CC(N2CCC(c3nc4ccccc4o3)CC2)C(=O)N1c1ccc(F)cc1 (stereo unspecified) ?
AmpC detergent: 6.9%; AmpC inh no detg: 106.2%; Sm TGR inh: -19.3%

Results for Cc1sc2c(c1C)CN(C1CC(C)(C)NC(C)(C)C1)CN2C(=O)c1ccco1 ?
AmpC detergent: 1.3%; AmpC inh no detg: 47.0%; Sm TGR inh: 25.1µM*

Results for c1ccc(Nc2scc(-c3ccccc3)[n+]2Cc2ccco2)cc1 ?
AmpC detergent: 5.3%; AmpC inh no detg: -19.3%; Sm TGR inh: 39.8µM*

How did C/C(=N\NC(=O)c1cc(O)ccc1O)c1cccc(NC(=O)c2ccc(Cl)cc2)c1 do in these assays?
AmpC detergent: 2.1%; AmpC inh no detg: -46.5%; Sm TGR inh: 39.8µM*

Results for Cc1ccc(C2CC(=O)Oc3cc(O)ccc32)cc1 (stereo unspecified) ?
AmpC detergent: 0.4%; AmpC inh no detg: 1.5%; Sm TGR inh: 2.3%

How did COc1ccc(NC(=O)C(NS(=O)(=O)c2cccc3nsnc23)c2ccccc2)cc1 (stereo unspecified) do in these assays?
AmpC detergent: 1.4%; Sm TGR inh: -1.8%

Results for C=CCn1c(SCc2ccccc2)nc2scc(-c3ccc(C)o3)c2c1=O ?
AmpC detergent: -0.6%; AmpC inh no detg: -1.0%; Sm TGR inh: inconclusive

What do the screens show for `C=CCNC(=O)c1cc(-c2ccncc2)nc2c(C)cc(C)cc12`?
AmpC detergent: 5.9%; AmpC inh no detg: 105.7%; Sm TGR inh: 6.9%

What do the screens show for `COc1ccc(-c2nc(S(=O)(=O)c3ccc(C)cc3)c(N3CCCCC3)o2)cc1`?
AmpC detergent: 8.8%; Sm TGR inh: 10µM*

What do the screens show for `CCN1CC2=C(OC(N)=C(C#N)C2c2ccccc2)/C(=C\c2ccccc2)C1` (stereo unspecified)?
AmpC detergent: 2.4%; AmpC inh no detg: 12.1%; Sm TGR inh: inconclusive

Results for CC(C)c1ccc(NC(=O)CSc2nc3ccsc3c(=O)n2CCC(=O)O)cc1 ?
AmpC detergent: 0.2%; AmpC inh no detg: -18.4%; Sm TGR inh: 4.4%

Results for COc1ccc(Cn2c(C(=O)O)c(CNCc3ccccc3F)c3ccc(OC)cc32)cc1 ?
AmpC detergent: 4.4%; Sm TGR inh: -1.7%

Results for O=S(=O)(Cc1cc(Sc2ccc(Cl)cc2)nc(-c2ccccc2)n1)c1ccccc1 ?
AmpC detergent: 0.8%; AmpC inh no detg: -14.6%; Sm TGR inh: -1.7%

How did Cc1ccc(/C=C/C(=O)c2cc(Br)ccc2OC(=O)c2ccco2)cc1 do in these assays?
AmpC detergent: 0.8%; AmpC inh no detg: -9.8%; Sm TGR inh: -0.2%

What do the screens show for `Cc1ccc(Cl)cc1NC(=O)c1ccc2nc(CCc3ccccc3)oc2c1`?
AmpC detergent: 17.6%; Sm TGR inh: 1.4%

Results for COC(=O)c1ccc(C2Nc3ccc(/C(C)=N/NC(=O)C(OC)c4ccccc4)cc3C3C=CCC32)cc1 (stereo unspecified) ?
AmpC detergent: -5.7%; AmpC inh no detg: 4.5%; Sm TGR inh: 7.94µM*

Results for Cc1ccc(C)n1C1CCS(=O)(=O)C1 (stereo unspecified) ?
AmpC detergent: inconclusive; AmpC inh no detg: -24.7%; Sm TGR inh: -28.5%

Results for Cc1ccccc1OCC(=O)Nc1cnn(CCCC(=O)O)c1 ?
AmpC detergent: 0.6%; AmpC inh no detg: -4.0%; Sm TGR inh: -6.7%

Results for COc1cccc(CN2CCNC(=O)C2CC(=O)NCCN2CCOCC2)c1OC (stereo unspecified) ?
AmpC detergent: -2.1%; AmpC inh no detg: 70.6%; Sm TGR inh: -9.4%

Results for CC(C)Oc1ccc(CNC(=O)Cn2c(-c3cccs3)cc3ccccc32)cc1 ?
AmpC detergent: 1.5%; Sm TGR inh: 0.6%

What do the screens show for `CCn1cc(C(=O)NCc2ccccc2OC)c(=O)c2cc(S(=O)(=O)N3CCCCCC3)ccc21`?
AmpC detergent: -1.3%; Sm TGR inh: -11.5%

What do the screens show for `Cc1ccccc1Nc1nc(N)nc(CCl)n1`?
AmpC detergent: -0.7%; AmpC inh no detg: -43.3%; Sm TGR inh: inconclusive

What do the screens show for `O=C(NCc1ccco1)/C(=C\c1cccs1)NC(=O)c1cccs1`?
AmpC detergent: -4.3%; AmpC inh no detg: -16.4%; Sm TGR inh: 4.2%

Results for O=C(C[n+]1cccc(NC(=O)c2ccccc2)c1)c1cccc([N+](=O)[O-])c1 ?
AmpC detergent: -3.0%; AmpC inh no detg: -32.9%; Sm TGR inh: -6.5%

Results for CCOc1ccc(C(=O)Nc2cccc(OCc3cc(=O)n4cc(C)sc4n3)c2)cc1 ?
AmpC detergent: 7.5%; Sm TGR inh: 3.4%

What do the screens show for `O=C1CC[C@H](N2C(=O)c3ccccc3C2=O)C(=O)N1`?
AmpC detergent: inconclusive; AmpC inh no detg: -11.7%; Sm TGR inh: 4.5%

What do the screens show for `O=C(NN1C(=O)NC2(CCCCC2)C1=O)c1cc2ccccc2o1`?
AmpC detergent: -7.3%; AmpC inh no detg: -54.9%; Sm TGR inh: 2.5%

What do the screens show for `CCOC(=O)Cc1csc(NC(=O)CCS(=O)(=O)Cc2ccccc2)n1`?
AmpC detergent: -4.8%; AmpC inh no detg: 0.4%; Sm TGR inh: 20µM*

Results for CCOC(=O)c1c(NC(=O)CCl)sc(CN(C)C)c1-c1ccccc1 ?
AmpC detergent: -11.7%; AmpC inh no detg: -17.1%[11.4 µM]; Sm TGR inh: 15.8µM*

How did O=C(CC(=O)Nc1ccccc1[N+](=O)[O-])Nc1ccccc1[N+](=O)[O-] do in these assays?
AmpC detergent: -0.4%; AmpC inh no detg: -44.9%; Sm TGR inh: 89.1µM*

How did Cc1ccc(-c2nc(CS(=O)(=O)CC(=O)NC3CCC(C)CC3)c(C)o2)cc1 (stereo unspecified) do in these assays?
AmpC detergent: -2.2%; AmpC inh no detg: 72.4%; Sm TGR inh: inconclusive

What do the screens show for `CC(C)CN1CCN(CC#Cc2ccccc2)CC1CCO` (stereo unspecified)?
AmpC detergent: 3.8%; AmpC inh no detg: 3.8%; Sm TGR inh: -30.4%

Results for c1cncc(C2Nc3cccc4cccc(c34)N2)c1 ?
AmpC detergent: 1.1%; AmpC inh no detg: -31.0%; Sm TGR inh: 8.91µM*

How did COc1cc(/C=C(/C#N)c2ccc(F)cc2)ccc1Oc1ccc([N+](=O)[O-])cn1 do in these assays?
AmpC detergent: -18.9%; AmpC inh no detg: 28.2µM*; Sm TGR inh: -15.1%
